Sensor-assay potency score (higher = more potent) data for 40 sequences are collected here from the OligoGym collection.
Further: reference of the scale not given here.

The first experiment deals with MRPS24. Briefly: pooled miR-30 sensor sort-seq; sequence = guide strand. The conditions noted are these: shRNA.
Take TACTTGTGTGGAGACAACTGCC: the sensor-assay potency score (higher = more potent) was -0.594.
Still for that read-out and setting: as for TTGGAGGTGGAGTCGCACAGGA, the figure is -0.602.
Regarding TGTGCAGCGACAGCCAGCCTTT, the sensor-assay potency score (higher = more potent) is -0.931.
For TAGGACAGCAAAGTTTCACTGT, the sensor-assay potency score (higher = more potent) came out at 0.628.
As for TTGTGTGGAGACAACTGCCTCA, the sensor-assay potency score (higher = more potent) is -0.151.
In the case of TTTGTAAAAGTAGGACAGCAAA, the sensor-assay potency score (higher = more potent) was -1.45.
For the sequence TTCACTGTAGCCCACGAGGAAG, the sensor-assay potency score (higher = more potent) was -1.08.
TAAAAGTAGGACAGCAAAGTTT gave a sensor-assay potency score (higher = more potent) of -1.12.
In turn, TACCCCACATGAACTTGCGAAG gave a sensor-assay potency score (higher = more potent) of -1.43.
AAGGAAAACATCCTCCACCGTT returned a sensor-assay potency score (higher = more potent) of -0.646.
On to TAAAACCAGCTGGTCAGCCAGG, for which the sensor-assay potency score (higher = more potent) is -1.47.
Regarding TAGGTCACCGGCTTGTCCCCCT, the sensor-assay potency score (higher = more potent) is 0.167.

For the next experiment, the target named is MRS2. Described as above. The conditions noted are these: shRNA.
The sequence TAAACCGGTGCACTTCACCTGC displayed a sensor-assay potency score (higher = more potent) of -0.316.
TTAATATCTGTTTCTAACTCTG came in with a sensor-assay potency score (higher = more potent) of 0.197.
TTTGTCACAGTAAATACTGGGG returned a sensor-assay potency score (higher = more potent) of 0.152.
On the same count and under the same terms, as for TAATATCTGTTTCTAACTCTGA, the figure is -0.212; as for TAGCAACTCTTCCTCATCCAAG, -1; as for TAATATCAGAAGACACTCTGGA, 0.725.
With TGTGATACTCATTACATGCTGA, the sensor-assay potency score (higher = more potent) was 0.129.
Take TTGATACACAGAGCTCTTCTAG: the sensor-assay potency score (higher = more potent) is -0.709.
As for TGAATCATCAATCAGCACCCTA, the sensor-assay potency score (higher = more potent) is -0.284.
Same read-out and setting: under TTCCATGCTTCTATCTGCCAGA stands -0.489; under TACACAGAGCTCTTCTAGCAAC, -1.3.

The next experiment deals with MST4. Described as above. To be noted: shRNA.
For the sequence TATTTTGTTACATATGAGCTGT, the sensor-assay potency score (higher = more potent) was -0.0518.
Still for that read-out and setting: under TAATATTTGACAATTACTCAGA stands -0.142.
The same measure, in the same setting: as for TTTGTGAACAGTTCTTCTGGAT, the figure is 0.425.
TTATCATAGACAAACAACTCAG had a sensor-assay potency score (higher = more potent) of -0.749.
Sequence TAAAATTGCCTCTTCTACCTAA gave a sensor-assay potency score (higher = more potent) of 0.733.
Consider TAAACTGTAATTGTGTTTCAGT, for which the sensor-assay potency score (higher = more potent) was 0.0353.
TTGCTTTAAATTTCTAACCATG showed a sensor-assay potency score (higher = more potent) of -1.11.
Regarding TATAGGACAATTTATTACCATG, the sensor-assay potency score (higher = more potent) is -1.23.
TTCAACATTACCAAACACCTAT returned a sensor-assay potency score (higher = more potent) of -0.0444.
TATCATAGACAAACAACTCAGG showed a sensor-assay potency score (higher = more potent) of -0.251.
In turn, TAGTTTAATAGCTTCTTCCAAA displayed a sensor-assay potency score (higher = more potent) of -1.19.
Take TTTAATAGCAACGACTTGCTGG: the sensor-assay potency score (higher = more potent) turned out to be 0.885.

The next experiment has as its target MTDH. The description is as above. The conditions noted are these: shRNA.
TAAATTAAGATCGTTCTTGTTC yielded a sensor-assay potency score (higher = more potent) of 0.14.
The sequence TTTATCATCATCTGAGACCTTT displayed a sensor-assay potency score (higher = more potent) of -0.0741.
The sequence TTCTCGGACAGTTTCTTCCGGT had a sensor-assay potency score (higher = more potent) of -0.0604.
TTACACTTTGAGGTGTTCGAAC had a sensor-assay potency score (higher = more potent) of -0.892.
The sequence TTCTAATTCTTCTGTGTCCTGT registered a sensor-assay potency score (higher = more potent) of 0.277.
